Reference: PMC7862700, “An all-to-all approach to the identification of sequence-specific readers for epigenetic DNA modifications on cytosine”

How the values were obtained:
Assay in all cases: DAPPL (digital affinity profiling via proximity ligation, sequencing); 10 mM Tris-HCl pH 7.5, 50 mM NaCl, 1 mM DTT, 4% glycerol, room temperature, 30 min; GST-TFs on glutathione beads, 16-mer random dsDNA library, 0.1% formaldehyde crosslink after washing; high values mean tight binding
FEV = molecular target: T1, FEV (Homo sapiens, UniProt Q99581 1-238); conditions: protein: recombinant; tags: N-terminal GST; dsDNA, one strand shown
T1 sequence: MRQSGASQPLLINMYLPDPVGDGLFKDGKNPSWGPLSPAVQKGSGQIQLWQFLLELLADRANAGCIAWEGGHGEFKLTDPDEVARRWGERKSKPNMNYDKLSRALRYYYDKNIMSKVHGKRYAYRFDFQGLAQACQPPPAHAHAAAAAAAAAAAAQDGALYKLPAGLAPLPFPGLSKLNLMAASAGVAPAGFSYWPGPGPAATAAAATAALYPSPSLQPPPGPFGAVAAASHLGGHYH
How it was run: (§1)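 The binding signal reported is, for every hexamer, its read frequency for a factor over its read frequency for the tag-only sample. Reads came from pools of yeast-expressed, GST-fused human transcription factors on glutathione beads, barcoded with DNA and mixed with that sample, which were incubated with 200 nmole of a random double-stranded 16-mer DNA library in Tris/NaCl/DTT/glycerol buffer at room temperature for 30 min. After washing, the pools were crosslinked with 0.1% formaldehyde, proximity-ligated with BsaI/T4 ligase for 1 h at 37 °C, PCR-amplified and sequenced on an Illumina NextSeq500.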

ETV5 = ETV5 (Homo sapiens, UniProt P41161 1-510); conditions: protein: recombinant; tags: N-terminal GST; dsDNA, one strand shown
Chain of ETV5 (P41161 whole entry): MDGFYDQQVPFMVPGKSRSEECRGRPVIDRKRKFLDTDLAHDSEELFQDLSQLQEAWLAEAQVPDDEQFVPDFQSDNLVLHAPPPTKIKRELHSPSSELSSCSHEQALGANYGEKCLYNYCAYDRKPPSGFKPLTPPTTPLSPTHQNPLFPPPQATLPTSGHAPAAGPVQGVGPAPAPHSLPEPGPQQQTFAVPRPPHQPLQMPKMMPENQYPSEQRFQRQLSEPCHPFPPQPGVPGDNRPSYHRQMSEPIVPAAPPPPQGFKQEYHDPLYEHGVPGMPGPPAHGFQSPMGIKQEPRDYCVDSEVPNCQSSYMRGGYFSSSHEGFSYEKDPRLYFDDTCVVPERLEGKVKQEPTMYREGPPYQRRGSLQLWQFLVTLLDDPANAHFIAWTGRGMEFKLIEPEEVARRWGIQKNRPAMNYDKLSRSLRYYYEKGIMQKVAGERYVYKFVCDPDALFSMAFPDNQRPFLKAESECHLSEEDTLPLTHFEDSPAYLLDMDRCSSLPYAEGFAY
How it was run: as §1

HSF1 = HSF1 (Homo sapiens, UniProt Q00613 1-529); conditions: protein: recombinant; tags: N-terminal GST; chain copies: 3; dsDNA, one strand shown
Chain of HSF1 (Q00613 whole entry): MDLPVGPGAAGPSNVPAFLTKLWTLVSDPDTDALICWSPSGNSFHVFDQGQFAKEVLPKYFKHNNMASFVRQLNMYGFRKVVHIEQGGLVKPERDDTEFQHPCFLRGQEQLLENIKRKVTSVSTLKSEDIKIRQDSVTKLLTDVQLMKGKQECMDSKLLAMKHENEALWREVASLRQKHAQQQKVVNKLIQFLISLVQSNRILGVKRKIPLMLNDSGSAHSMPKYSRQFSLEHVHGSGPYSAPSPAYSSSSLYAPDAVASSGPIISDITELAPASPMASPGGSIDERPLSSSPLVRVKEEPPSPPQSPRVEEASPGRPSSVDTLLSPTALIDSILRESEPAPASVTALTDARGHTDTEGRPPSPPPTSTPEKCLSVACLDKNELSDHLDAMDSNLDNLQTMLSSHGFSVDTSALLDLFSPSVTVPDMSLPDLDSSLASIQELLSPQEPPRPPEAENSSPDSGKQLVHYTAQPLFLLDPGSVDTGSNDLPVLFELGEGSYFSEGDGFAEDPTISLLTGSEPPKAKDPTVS
How it was run: as §1

SPIC = molecular target: T2, SPIC (Homo sapiens, UniProt Q8N5J4 1-248); conditions: protein: recombinant; tags: N-terminal GST; dsDNA, one strand shown
T2 sequence: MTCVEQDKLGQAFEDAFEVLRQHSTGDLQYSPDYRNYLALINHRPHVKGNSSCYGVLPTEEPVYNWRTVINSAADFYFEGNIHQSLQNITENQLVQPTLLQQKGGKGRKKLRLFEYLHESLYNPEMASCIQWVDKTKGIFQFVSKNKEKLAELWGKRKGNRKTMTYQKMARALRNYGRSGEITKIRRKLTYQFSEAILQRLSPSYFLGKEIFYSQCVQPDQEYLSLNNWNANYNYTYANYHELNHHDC
How it was run: as §1

ELF4 = ELF4 (Homo sapiens, UniProt Q99607 1-663); conditions: protein: recombinant; tags: N-terminal GST; dsDNA, one strand shown
Chain of ELF4 (Q99607 whole entry): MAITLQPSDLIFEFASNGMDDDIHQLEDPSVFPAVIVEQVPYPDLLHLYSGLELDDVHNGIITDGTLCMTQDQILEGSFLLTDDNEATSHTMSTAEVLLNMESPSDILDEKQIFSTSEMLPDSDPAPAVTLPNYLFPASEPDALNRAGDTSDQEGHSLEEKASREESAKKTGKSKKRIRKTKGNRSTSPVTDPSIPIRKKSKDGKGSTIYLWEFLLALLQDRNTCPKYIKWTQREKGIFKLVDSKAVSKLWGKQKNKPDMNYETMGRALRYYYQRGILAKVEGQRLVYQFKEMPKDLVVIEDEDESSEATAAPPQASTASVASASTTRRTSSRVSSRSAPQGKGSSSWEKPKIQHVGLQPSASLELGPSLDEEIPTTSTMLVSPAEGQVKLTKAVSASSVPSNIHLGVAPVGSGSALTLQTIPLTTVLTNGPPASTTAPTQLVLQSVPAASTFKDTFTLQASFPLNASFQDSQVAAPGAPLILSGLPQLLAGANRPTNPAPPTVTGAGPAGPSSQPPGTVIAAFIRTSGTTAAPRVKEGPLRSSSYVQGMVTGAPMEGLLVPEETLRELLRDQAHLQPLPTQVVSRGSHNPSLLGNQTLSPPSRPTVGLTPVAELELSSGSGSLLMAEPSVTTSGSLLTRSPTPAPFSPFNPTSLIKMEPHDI
How it was run: as §1

ELK4 = molecular target: T3, ELK4 (Homo sapiens, UniProt P28324-2 1-405); conditions: protein: recombinant; tags: N-terminal GST; dsDNA, one strand shown
T3 sequence: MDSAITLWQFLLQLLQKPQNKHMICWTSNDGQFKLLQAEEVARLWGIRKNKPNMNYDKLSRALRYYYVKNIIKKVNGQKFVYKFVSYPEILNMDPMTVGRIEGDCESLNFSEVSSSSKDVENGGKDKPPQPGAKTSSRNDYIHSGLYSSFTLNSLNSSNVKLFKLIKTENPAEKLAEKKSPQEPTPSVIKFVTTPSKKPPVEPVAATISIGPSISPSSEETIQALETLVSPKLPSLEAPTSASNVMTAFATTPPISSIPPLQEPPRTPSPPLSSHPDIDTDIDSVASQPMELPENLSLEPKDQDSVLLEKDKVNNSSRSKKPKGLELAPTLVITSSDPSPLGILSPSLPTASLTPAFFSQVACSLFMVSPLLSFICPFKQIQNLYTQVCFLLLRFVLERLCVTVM
How it was run: as §1

ETV2 = molecular target: T4, ETV2 (Homo sapiens, UniProt O00321 1-342); conditions: protein: recombinant; tags: N-terminal GST; dsDNA, one strand shown
T4 sequence: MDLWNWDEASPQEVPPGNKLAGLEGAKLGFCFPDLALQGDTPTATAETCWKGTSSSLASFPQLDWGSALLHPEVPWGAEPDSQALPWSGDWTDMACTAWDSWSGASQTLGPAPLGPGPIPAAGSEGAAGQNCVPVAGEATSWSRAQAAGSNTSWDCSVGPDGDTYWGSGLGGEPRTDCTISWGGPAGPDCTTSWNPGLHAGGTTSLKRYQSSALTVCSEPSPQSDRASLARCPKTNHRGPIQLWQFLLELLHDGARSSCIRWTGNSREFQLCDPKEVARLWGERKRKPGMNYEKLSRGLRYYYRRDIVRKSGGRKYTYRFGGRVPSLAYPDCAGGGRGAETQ
How it was run: as §1

ELF3 = molecular target: T5, ELF3 (Homo sapiens, UniProt P78545 1-371); conditions: protein: recombinant; tags: N-terminal GST; dsDNA, one strand shown
T5 sequence: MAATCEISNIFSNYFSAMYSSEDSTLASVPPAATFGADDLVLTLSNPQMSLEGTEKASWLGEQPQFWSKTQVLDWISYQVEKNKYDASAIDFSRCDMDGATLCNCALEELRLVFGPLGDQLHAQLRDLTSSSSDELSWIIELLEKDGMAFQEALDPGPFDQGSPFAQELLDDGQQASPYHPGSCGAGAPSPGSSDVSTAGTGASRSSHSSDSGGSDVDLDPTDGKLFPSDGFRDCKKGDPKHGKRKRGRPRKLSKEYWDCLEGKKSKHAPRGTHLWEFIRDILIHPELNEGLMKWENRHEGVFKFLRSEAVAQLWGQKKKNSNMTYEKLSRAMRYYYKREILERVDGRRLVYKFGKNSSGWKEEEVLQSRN
How it was run: as §1

ETV1 = ETV1 (Homo sapiens, UniProt P50549 1-477); conditions: protein: recombinant; tags: N-terminal GST; dsDNA, one strand shown
Chain of ETV1 (P50549 whole entry): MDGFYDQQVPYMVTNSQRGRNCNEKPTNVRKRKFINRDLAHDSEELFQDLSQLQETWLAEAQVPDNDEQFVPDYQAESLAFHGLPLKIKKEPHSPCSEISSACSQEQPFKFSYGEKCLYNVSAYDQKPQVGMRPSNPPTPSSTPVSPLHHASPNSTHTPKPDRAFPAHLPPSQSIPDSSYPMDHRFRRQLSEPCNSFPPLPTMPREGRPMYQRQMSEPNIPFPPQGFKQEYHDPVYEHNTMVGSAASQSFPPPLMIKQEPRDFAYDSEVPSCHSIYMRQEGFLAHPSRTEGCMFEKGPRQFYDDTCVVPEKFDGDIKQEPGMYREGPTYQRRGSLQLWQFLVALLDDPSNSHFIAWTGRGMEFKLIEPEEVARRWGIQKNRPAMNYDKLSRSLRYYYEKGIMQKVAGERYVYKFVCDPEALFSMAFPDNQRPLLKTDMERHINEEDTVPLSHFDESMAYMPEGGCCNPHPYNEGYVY
How it was run: as §1

ERF = molecular target: T6, ERF (Homo sapiens, UniProt P50548 1-548); conditions: protein: recombinant; tags: N-terminal GST; dsDNA, one strand shown
T6 sequence: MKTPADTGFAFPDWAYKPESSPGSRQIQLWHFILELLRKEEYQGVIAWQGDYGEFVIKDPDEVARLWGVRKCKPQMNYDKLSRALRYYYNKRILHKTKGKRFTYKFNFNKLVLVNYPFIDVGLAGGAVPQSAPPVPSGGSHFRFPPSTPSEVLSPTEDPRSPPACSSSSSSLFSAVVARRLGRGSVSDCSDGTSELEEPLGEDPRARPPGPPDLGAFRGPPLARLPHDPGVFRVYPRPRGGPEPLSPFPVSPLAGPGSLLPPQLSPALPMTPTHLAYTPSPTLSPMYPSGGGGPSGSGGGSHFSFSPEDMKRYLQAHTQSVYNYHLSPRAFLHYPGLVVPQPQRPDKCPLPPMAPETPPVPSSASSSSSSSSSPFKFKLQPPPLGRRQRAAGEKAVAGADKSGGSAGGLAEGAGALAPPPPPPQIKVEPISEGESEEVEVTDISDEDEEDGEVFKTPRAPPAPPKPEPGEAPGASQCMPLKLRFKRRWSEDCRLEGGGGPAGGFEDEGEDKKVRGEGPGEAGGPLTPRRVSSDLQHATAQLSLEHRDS
How it was run: as §1

ETV3L = molecular target: T7, ETV3L (Homo sapiens, UniProt Q6ZN32 1-361); conditions: protein: recombinant; tags: N-terminal GST; dsDNA, one strand shown
T7 sequence: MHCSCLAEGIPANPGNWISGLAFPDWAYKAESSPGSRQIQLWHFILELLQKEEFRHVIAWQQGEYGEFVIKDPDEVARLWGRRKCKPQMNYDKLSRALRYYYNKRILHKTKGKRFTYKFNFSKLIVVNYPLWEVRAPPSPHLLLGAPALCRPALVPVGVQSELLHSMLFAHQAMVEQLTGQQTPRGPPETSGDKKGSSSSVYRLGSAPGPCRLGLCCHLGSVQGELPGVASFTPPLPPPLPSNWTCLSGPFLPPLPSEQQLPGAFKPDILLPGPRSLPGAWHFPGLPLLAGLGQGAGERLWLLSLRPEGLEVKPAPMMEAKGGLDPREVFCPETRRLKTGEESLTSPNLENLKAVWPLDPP
How it was run: as §1

ETS2 = molecular target: T8, ETS2 (Homo sapiens, UniProt P15036 1-469); conditions: protein: recombinant; tags: N-terminal GST; dsDNA, one strand shown
T8 sequence: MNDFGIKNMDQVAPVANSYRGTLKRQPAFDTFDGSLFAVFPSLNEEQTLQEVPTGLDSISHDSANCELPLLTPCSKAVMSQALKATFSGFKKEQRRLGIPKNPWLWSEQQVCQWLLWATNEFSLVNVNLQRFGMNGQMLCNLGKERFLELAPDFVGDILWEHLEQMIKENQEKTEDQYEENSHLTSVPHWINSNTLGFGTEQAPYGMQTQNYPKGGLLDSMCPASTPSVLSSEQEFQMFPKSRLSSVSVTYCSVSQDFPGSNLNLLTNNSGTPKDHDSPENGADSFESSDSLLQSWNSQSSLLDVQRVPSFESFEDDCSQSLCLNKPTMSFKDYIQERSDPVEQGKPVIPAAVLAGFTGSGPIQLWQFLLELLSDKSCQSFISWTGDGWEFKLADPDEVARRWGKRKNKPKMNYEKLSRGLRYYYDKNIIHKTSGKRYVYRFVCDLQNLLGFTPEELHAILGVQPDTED
How it was run: as §1

SPDEF = molecular target: T9, SPDEF (Homo sapiens, UniProt O95238 1-335); conditions: protein: recombinant; tags: N-terminal GST; dsDNA, one strand shown
T9 sequence: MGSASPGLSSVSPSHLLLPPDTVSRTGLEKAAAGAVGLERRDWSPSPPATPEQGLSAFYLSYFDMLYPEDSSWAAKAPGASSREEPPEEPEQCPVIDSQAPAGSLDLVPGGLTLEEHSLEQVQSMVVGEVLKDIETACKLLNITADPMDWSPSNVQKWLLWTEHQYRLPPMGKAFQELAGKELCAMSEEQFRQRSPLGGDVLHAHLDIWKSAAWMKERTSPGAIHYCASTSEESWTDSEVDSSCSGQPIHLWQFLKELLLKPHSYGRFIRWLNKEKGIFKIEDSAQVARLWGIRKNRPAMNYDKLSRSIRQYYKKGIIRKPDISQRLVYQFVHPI
How it was run: as §1

ETV7 = molecular target: T10, ETV7 (Homo sapiens, UniProt Q9Y603 1-341); conditions: protein: recombinant; tags: N-terminal GST; dsDNA, one strand shown
T10 sequence: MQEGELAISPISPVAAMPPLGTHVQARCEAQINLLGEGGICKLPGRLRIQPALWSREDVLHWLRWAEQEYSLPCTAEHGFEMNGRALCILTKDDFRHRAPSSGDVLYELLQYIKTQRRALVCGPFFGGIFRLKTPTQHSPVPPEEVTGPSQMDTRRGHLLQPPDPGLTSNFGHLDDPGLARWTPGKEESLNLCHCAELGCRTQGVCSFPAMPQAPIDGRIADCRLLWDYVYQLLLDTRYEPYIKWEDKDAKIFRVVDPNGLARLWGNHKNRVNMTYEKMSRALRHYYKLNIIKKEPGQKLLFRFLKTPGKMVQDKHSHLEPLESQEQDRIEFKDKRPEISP
How it was run: as §1

ELF5 = molecular target: T11, ELF5 (Homo sapiens, UniProt Q9UKW6-2 1-255); conditions: protein: recombinant; tags: N-terminal GST; dsDNA, one strand shown
T11 sequence: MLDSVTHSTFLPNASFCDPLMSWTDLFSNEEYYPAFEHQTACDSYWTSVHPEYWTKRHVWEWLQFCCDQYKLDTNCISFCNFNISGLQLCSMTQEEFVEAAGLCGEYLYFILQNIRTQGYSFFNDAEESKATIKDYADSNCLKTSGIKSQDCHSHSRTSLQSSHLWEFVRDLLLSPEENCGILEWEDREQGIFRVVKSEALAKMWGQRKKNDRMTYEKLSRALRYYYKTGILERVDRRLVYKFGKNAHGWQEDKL
How it was run: as §1

ETV3 = molecular target: T12, ETV3 (Homo sapiens, UniProt P41162-2 1-143); conditions: protein: recombinant; tags: N-terminal GST; dsDNA, one strand shown
T12 sequence: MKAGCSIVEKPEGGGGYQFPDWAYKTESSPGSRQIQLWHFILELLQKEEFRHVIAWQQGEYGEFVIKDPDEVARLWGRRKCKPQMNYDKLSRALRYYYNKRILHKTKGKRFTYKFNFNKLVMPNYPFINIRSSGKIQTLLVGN
How it was run: as §1

ETV6 = ETV6 (Homo sapiens, UniProt P41212 1-452); conditions: protein: recombinant; tags: N-terminal GST; dsDNA, one strand shown
Chain of ETV6 (P41212 whole entry): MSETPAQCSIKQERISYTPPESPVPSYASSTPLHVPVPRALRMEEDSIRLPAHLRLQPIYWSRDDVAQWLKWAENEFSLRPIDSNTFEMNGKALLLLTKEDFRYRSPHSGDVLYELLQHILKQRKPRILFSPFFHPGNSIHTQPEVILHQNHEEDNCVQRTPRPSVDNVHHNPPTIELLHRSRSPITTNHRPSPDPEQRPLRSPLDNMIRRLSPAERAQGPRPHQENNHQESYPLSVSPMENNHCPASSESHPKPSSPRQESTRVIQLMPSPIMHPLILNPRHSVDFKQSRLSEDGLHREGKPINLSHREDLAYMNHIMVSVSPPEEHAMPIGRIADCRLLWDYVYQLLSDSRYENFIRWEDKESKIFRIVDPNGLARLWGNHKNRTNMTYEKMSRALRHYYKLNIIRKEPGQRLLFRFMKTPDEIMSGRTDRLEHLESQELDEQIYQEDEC
How it was run: as §1

GTGTTC
binding signal (FEV): 1.08 fold enrichment (6-mer frequency, TF over GST control)
binding signal (ETV5): 1.14 fold enrichment (6-mer frequency, TF over GST control)
binding signal (HSF1): 1.12 fold enrichment (6-mer frequency, TF over GST control)
binding signal (SPIC): 1.36 fold enrichment (6-mer frequency, TF over GST control)
binding signal (ELF4): 1.12 fold enrichment (6-mer frequency, TF over GST control)
binding signal (ELK4): 1.25 fold enrichment (6-mer frequency, TF over GST control)
binding signal (ETV2): 1.15 fold enrichment (6-mer frequency, TF over GST control)
binding signal (ELF3): 1.19 fold enrichment (6-mer frequency, TF over GST control)
binding signal (ETV1): 1.14 fold enrichment (6-mer frequency, TF over GST control)
binding signal (ERF): 1.19 fold enrichment (6-mer frequency, TF over GST control)
binding signal (ETV3L): 1.14 fold enrichment (6-mer frequency, TF over GST control)
binding signal (ETS2): 1.17 fold enrichment (6-mer frequency, TF over GST control)
binding signal (SPDEF): 1.34 fold enrichment (6-mer frequency, TF over GST control)
binding signal (ETV7): 1.11 fold enrichment (6-mer frequency, TF over GST control)
binding signal (ELF5): 1.34 fold enrichment (6-mer frequency, TF over GST control)
binding signal (ETV3): 1.05 fold enrichment (6-mer frequency, TF over GST control)
binding signal (ETV6): 1.09 fold enrichment (6-mer frequency, TF over GST control)
